Assay results reported in PubChem BioAssay (NCATS).
Where “and” joins values, the source holds several entries; their conditions need not be identical. Equal values may be shown once. Inconclusive results are not listed. Values without a mark were called inactive. Calls of active or inactive are those of the source. Calls follow the shape of the dose curve; as a rule, active = well fitted inhibition curve with a large enough effect; inconclusive = small, poorly fitted or top-dose-only effect; inactive = no such curve, though single readings can be large or run the other way. Where a SMILES comes first, the peptide text is derived from it. [ ]: non-standard residue; d: D form. dPhe(4-Cl) = N[C@H](Cc1ccc(Cl)cc1)C(=O)O; d2Nal = N[C@H](Cc1ccc2ccccc2c1)C(=O)O; dCit = NC(=O)NCCC[C@@H](N)C(=O)O; d3Pal = N[C@H](Cc1cccnc1)C(=O)O

assay: Primary qHTS for inhibitors of nuclear receptor binding SET domain protein 2 (NSD2) in an RCH-ACV wild type WT cells (2C) (AID 1645877); conditions: RCH-ACV (leukaemia line) NSD2 WT (2C) viability, CellTiter-Glo, 72 h; series mostly up to 44.9 µM; activity change, negative = cell killing: at the top concentration; also: nearly all actives have a fitted effect of over 70% in size
% is scaled to controls: 0 for no effect and ±100 for the full control effect; potency is read from the fitted curve at half-maximal effect.

Q: With `CCC(C(=O)O)c1ccc(N2Cc3ccccc3C2=O)cc1` (centres undefined) as the compound, how does the “activity change, negative = cell killing” value read?
A: 8.14%

Q: Which “activity change, negative = cell killing” value does the source give for `COc1ccc(/C=C/C(=O)O[C@@H]2[C@@H](O)[C@@H](O)[C@H](O[C@@H]3C=C(CO)[C@H]4[C@H](O[C@@H]5O[C@H](CO)[C@@H](O)[C@H](O)[C@H]5O)OC=C[C@H]43)O[C@H]2C)cc1O` here?
A: -5.22% [at 17.3 µM]

Q: With `C[C@@H]([C@@H](O)c1ccc(O)cc1)N1CCC(O)(c2ccccc2)CC1` as the compound, how does the “activity change, negative = cell killing” value read?
A: -2.36%

Q: For `CC(C)c1ccc2c(c1)C(=O)CC1[C@@](C)(C(=O)O)CCC[C@]21C` (some centres undefined), which “activity change, negative = cell killing” value is on record?
A: -17.7%

Q: With `C[C@@H]1C[C@H]2O[C@@H]2/C=C\C=C\C(=O)Cc2c(Cl)c(O)cc(O)c2C(=O)O1` as the compound, how does the Potency read?
A: 275 nM (active) and 640 nM (active)

Q: For `CCN(Cc1cccnc1)C(=O)CN(c1ccc(OC)nc1)S(=O)(=O)c1ccccc1C`, which “activity change, negative = cell killing” value is on record?
A: 1.23%

Q: Which Potency does the source give for `CC[C@@H](N)CNc1ccnc(-c2cc(-c3cnn(C)c3)ccc2O)n1` here?
A: 1.03 µM (active)

Q: With `CC(=O)C=C=C1C(C)(C)CC(O[C@@H]2O[C@H](CO)[C@@H](O)[C@H](O)[C@H]2O)CC1(C)O` (some centres undefined) as the compound, how does the “outcome” value read?
A: inactive

Q: Which “activity change, negative = cell killing” value does the source give for `Cc1ccc(C(=O)Nc2noc3ccccc23)cc1` here?
A: -7.29%

Q: Which activity change, negative = cell killing does the source give for `C/C=C(\C)C(=O)O[C@@H]1CC2[C@@H](CC=C3C[C@@H](O[C@H]4C[C@H](OC)[C@H](O[C@H]5C[C@H](OC)[C@H](O[C@@H]6O[C@H](C)[C@@H](O[C@H]7C[C@H](OC)[C@H](O[C@@H]8O[C@H](CO)[C@@H](O)[C@H](O)[C@H]8O)[C@@H](C)O7)[C@H](OC)[C@H]6O)[C@@H](C)O5)[C@@H](C)O4)CC[C@@]32C)[C@@]2(O)CC[C@H](C(C)=O)[C@@]12C` (some centres undefined) here?
A: -12.6% [at 9.23 µM]

Q: For `O=C1N=C(N2CCOCC2)CN1c1ccc(Cl)cc1`, which “activity change, negative = cell killing” value is on record?
A: -26.5%

Q: Which Potency does the source give for `C[C@@H]1O[C@@H](O[C@H]2[C@H](O)[C@@H](O)[C@H](O[C@H]3[C@H](O[C@H]4CC[C@@]5(C)C(=CC[C@@H]6C5CC[C@]5(C)[C@@H]7[C@H](C[C@@H]65)O[C@]5(CC[C@@](C)(CO[C@@H]6O[C@H](CO)[C@@H](O)[C@H](O)[C@H]6O)O5)[C@H]7C)C4)O[C@H](CO)[C@@H](O)[C@@H]3O)O[C@@H]2CO)[C@H](O)[C@H](O)[C@H]1O` (some centres undefined) here?
A: 2.18 µM (active)

Q: For `CNC(=O)c1ccccc1Nc1cc(Nc2ccc(N3CCOCC3)cc2OC)ncc1C(F)(F)F`, which Potency is on record?
A: 2.9 µM (active)

Q: For `CC(C)(C(=O)NCC(F)(F)C(F)(F)F)C(=O)NC1C(=O)Nc2ccccc2-c2ccccc21` (centres undefined), which Potency is on record?
A: 14.5 µM (active)

Q: For `CC(O)c1cc(C(=O)N[C@@H](C)Cn2ccc(-c3ccc(C#N)c(Cl)c3)n2)n[nH]1` (some centres undefined), which Potency is on record?
A: 20.9 µM (active)

Q: For `Cc1ccc(C(=O)N(CCCN)C(c2nc3cc(Cl)ccc3c(=O)n2Cc2ccccc2)C(C)C)cc1` (centres undefined), which Potency is on record?
A: 0.0073 µM (active)

Q: Which “activity change, negative = cell killing” value does the source give for `CC(=O)O[C@H]1C[C@@](O)(C(C)C)C2[C@@H](OC(=O)c3ccc(O)cc3)C[C@@]3(C)O[C@H]3C[C@]21C` (some centres undefined) here?
A: -8.91% [at 17.3 µM]

Q: With `CC(=O)N[C@H](Cc1ccc2ccccc2c1)C(=O)N[C@H](Cc1ccc(Cl)cc1)C(=O)N[C@H](Cc1cccnc1)C(=O)N[C@@H](CO)C(=O)N[C@@H](Cc1ccc(O)cc1)C(=O)N[C@H](CCCNC(N)=O)C(=O)N[C@@H](CC(C)C)C(=O)N[C@@H](CCCN=C(N)N)C(=O)N1CCC[C@H]1C(=O)N[C@H](C)C(N)=O` (Ac-[d2Nal][dPhe(4-Cl)][d3Pal]SY[dCit]LRP[dA]-NH2) as the compound, how does the “outcome” value read?
A: inactive [at 17.3 µM]

Q: For `CCOc1cc(C(=O)N2CCC(N3CCN(C)CC3)CC2)ccc1Nc1ncc2c(n1)N(C1CCCC1)c1ccccc1C(=O)N2C`, which Potency is on record?
A: 1.29 µM (active) and 1.66 µM (active)

Q: For `C/C1=C\[C@H]2OC(=O)[C@@H](C)[C@@H]2CC/C(C(=O)O)=C/CC1`, which “activity change, negative = cell killing” value is on record?
A: -20.9%

Q: Which activity change, negative = cell killing does the source give for `CC1(C)CC[C@@]2(C(=O)O[C@@H]3O[C@H](CO)[C@@H](O)[C@H](O)[C@H]3O)C(C1)C1=CCC3[C@@]4(C)CC[C@@H](O[C@@H]5O[C@H](C(=O)O)[C@@H](O[C@@H]6OC[C@@H](O)[C@H](O)[C@H]6O)[C@H](O[C@@H]6OC[C@](O)(CO)[C@H]6O)[C@H]5O)C(C)(C)C4CC[C@@]3(C)[C@]1(C)C[C@H]2O` (some centres undefined) here?
A: -88.4% [at 9.23 µM]

Q: For `COc1cccc(Nc2ncnn3ccc(CN4CC[C@@H](N)[C@H](O)C4)c23)c1`, which Potency is on record?
A: 4.68 µM (active)

Q: Which Potency does the source give for `CS(=O)(=O)N1CCC(NC(=O)c2[nH]ncc2NC(=O)c2c(Cl)cccc2Cl)CC1` here?
A: 0.332 µM (active)

Q: For `COCCOc1ccc(N2CCN(CCn3ncc4c3nc(N)n3nc(-c5ccco5)nc43)CC2)cc1`, which “activity change, negative = cell killing” value is on record?
A: -0.524%

Q: With `CC(C)=CCC/C(C)=C/CO[C@@H]1O[C@H](CO)[C@@H](O)[C@H](O)[C@H]1O` as the compound, how does the “outcome” value read?
A: inactive

Q: For `COCCN1CCN(Cc2ccc(-c3n[nH]c4c3C(=O)c3c(NC(=O)NN5CCOCC5)cccc3-4)cc2)CC1`, which Potency is on record?
A: 36.5 nM (active) and 52.5 nM (active)

Q: For `CC(C)(C)c1cc(Br)cc([C@H](CC(=O)O)NC(=O)CNC(=O)c2cc(O)cc(NC3=NCC(O)CN3)c2)c1` (some centres undefined), which “activity change, negative = cell killing” value is on record?
A: 0.326%

Q: Which Potency does the source give for `CCOC(=O)Nc1cc(-c2ccc(C)c(NS(C)(=O)=O)c2)nn2c(C)nnc12` here?
A: 0.515 µM (active)

Q: With `c1cc(Nc2cc(C3CC3)[nH]n2)nc(Nc2ccc3nc[nH]c3c2)n1` as the compound, how does the Potency read?
A: 0.468 µM (active)

Q: Which “activity change, negative = cell killing” value does the source give for `COc1ccc([C@H]2CNC(=O)C2)cc1OC1CCCC1` here?
A: -9.41%

Q: With `CC(=O)OC1C(O)C2C(C)C3=CC(=O)OC3(O)CC2C2(C)CCCC(C)(CO)C12` (centres undefined) as the compound, how does the “activity change, negative = cell killing” value read?
A: -0.972% [at 17.3 µM]

Q: For `CC1(C)CC2C(C1)C(C)(O)C13CC1(COC3=O)C2O` (centres undefined), which “activity change, negative = cell killing” value is on record?
A: -23.6%

Q: With `C[C@@H]1CN(Cc2ccccc2)C[C@H]1c1nc2c(cnn2C2CCOCC2)c(=O)[nH]1` as the compound, how does the “activity change, negative = cell killing” value read?
A: -26.6%

Q: For `Cn1ncnc1COc1nn2c(-c3cc(F)ccc3F)nnc2cc1C(C)(C)C`, which Potency is on record?
A: 1.03 µM (active)

Q: With `C=C1CC[C@@H]2[C@@](C)(CO[C@@H]3O[C@H](CO)C(O)[C@H](O)C3O)[C@H](O)CC[C@@]2(C)[C@@H]1CC/C(C)=C/CO` (some centres undefined) as the compound, how does the activity change, negative = cell killing read?
A: -1.61% [at 9.23 µM]

Q: Which outcome does the source give for `C=C(C)C1CCC2(C(=O)O[C@@H]3O[C@H](CO[C@@H]4O[C@H](CO)[C@@H](O)[C@H](O)[C@H]4O)[C@@H](O)[C@H](O[C@@H]4O[C@@H](C)[C@H](O)[C@@H](O)[C@H]4O)[C@H]3O)CCC3(C(=O)O)C(CCC4C5(C)CCC(O)C(C)(C)C5CCC43C)C12` (some centres undefined) here?
A: inactive [at 9.23 µM]

Q: Which “activity change, negative = cell killing” value does the source give for `c1ccc(N2CCN(CCc3nn[nH]n3)CC2)cc1` here?
A: -26.4%

Q: For `CCNC(=O)C1OC(n2cnc3c(N)nc(NCCc4ccc(CCC(=O)O)cc4)nc32)C(O)C1O` (centres undefined), which “activity change, negative = cell killing” value is on record?
A: -6.57%

Q: With `CC(=O)O[C@H]1[C@@H](O)[C@H](O[C@H]2[C@@H]3C=CO[C@@H](O[C@H]4O[C@@H](CO)[C@H](O)[C@@H](O)[C@@H]4O)[C@@H]3[C@@]3(CO)O[C@@H]23)O[C@@H](C)[C@@H]1OC(=O)/C=C/c1ccccc1` as the compound, how does the “outcome” value read?
A: inactive [at 17.3 µM]
